Most compounds without a hit are left out; they make up all but 19% or so of the library.
Pf growth 48h: Primary qHTS for delayed death inhibitors of the malarial parasite plastid, 48 hour incubation; P. falciparum luciferase growth in erythrocytes, 48 h; Potency, µM (titrated, usually from 28.7 µM), for inactives: at the top dose activity change, negative = inhibition, usual class: inhibitors; 5.9% of 310,000 active; also: potency is read from the fitted curve at half-maximal effect; % is scaled to controls: 0 for no effect and ±100 for the full control effect
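Compounds are pin-transferred into medium, infected erythrocytes (2% hematocrit, 0.1% parasitemia final) are added, and plates sit one parasite generation at 37 C in 5% CO2. Detection reagent is then added and luminescence measured.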
Cycloheximide cs: Cycloheximide Counterscreen for Small Molecule Inhibitors of Shiga Toxin; cell reporter, cycloheximide protein synthesis inhibition counterscreen; max response, %; 12% of 300,000 active; in the data active = max response mostly above about 13%, no sharp cut-off; inactive = mostly below about 14%; also: read at 38.3 µM for the half of the compounds with a filed dose; 0% is about no effect
Pf growth 96h: Primary qHTS for delayed death inhibitors of the malarial parasite plastid, 96 hour incubation; P. falciparum luciferase reporter growth, 96 h; Potency, µM (series often up to 28.7 µM), without a hit: at the highest dose activity change, negative = inhibition, actives largely listed as inhibitors; 6.9% of 320,000 active; also: potency is read from the fitted curve at half-maximal effect; % is scaled to controls: 0 for no effect and ±100 for the full control effect
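Two parasite generations (96 h, 37 C, 5% CO2) of compound exposure in infected erythrocytes (0.05% parasitemia, 2% hematocrit). Luciferase-reporter P. falciparum; decreased luminescence indicates inhibited growth, aimed at apicoplast-acting delayed death.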
MARV entry inh: qHTS for inhibitors of binding or entry into cells for Marburg Virus | Marburg virus pseudotyped entry inhibition, cell reporter | Potency, µM (titrated, usually from 37.8 µM), for inactives: top-dose activity change, negative = inhibition, hits mostly inhibitors | 1.8% of 300,000 active; calls by dose curve; tested in HEK293 cells; also: potency is read from the fitted curve at half-maximal effect; % is scaled to controls: 0 for no effect and ±100 for the full control effect
Shiga inhibitor: A qHTS for Small Molecule Inhibitors of Shiga Toxin; Vero cells, Shiga toxin protein synthesis inhibition reporter; 9.2% of 290,000 active; inhibition, % at 38.7 µM; in the data active = inhibition mostly above about 28%, no sharp cut-off; inactive = mostly below about 43%; also: 0% is about no effect
LASV entry inh: qHTS for Inhibitors of binding or entry into cells for Lassa Virus. Lassa virus pseudotype entry inhibition, cell reporter. Potency, µM (top dose mostly 37.9 µM), for the others: at the top dose activity change, negative = inhibition, usual class: inhibitors. 1.2% of 300,000 active. AID 540256, 2011; calls by dose curve; tested in HEK293 cells; also: potency is read from the fitted curve at half-maximal effect; % is scaled to controls: 0 for no effect and ±100 for the full control effect; nearly all actives have a fitted effect of over 50% in size
* hit, by the source's call; ? = inconclusive; nt = no result given; ! = not confirmed by another sample; [ ] = dose if it differs, or a comment. Unless noted, calls follow the shape of the dose curve; as a rule, active = well fitted inhibition curve with a large enough effect; inconclusive = small, poorly fitted or top-dose-only effect, or another doubt; inactive = no such curve, though single readings can be large or run the other way.

SMILES	Pf growth 48h	Cycloheximide cs	Pf growth 96h	MARV entry inh	Shiga inhibitor	LASV entry inh
Cc1c(NC(=O)CN2CCN(c3cccc(Cl)c3)CC2)c(=O)n(-c2ccccc2)n1C	15%	-3	?	?	-10	-10%[46.1 µM]
CCOP(=O)(OCC)c1nc(Cc2ccccc2)oc1NCc1ccccc1	9.3µM*	-2	10µM*	nt	-4	nt
O=C(c1ncn[nH]1)N1CCN(c2nc(-c3ccccc3)cs2)CC1	71%	15*	nt	16%	49	0%
Cn1c(CO)cnc1SCC(=O)c1ccc(Cl)cc1	?	18	46%	?	31	?
CC1CCCN(C(=O)Cn2c(=O)oc3cc(S(=O)(=O)N4CCCCC4)ccc32)C1 (stereo unspecified)	1.3µM*	1	?	8%[46.1 µM]	19	nt
CCOC(=O)C1(CCOc2ccccc2)CCN(Cc2cnc(SC)nc2)CC1	10%	-2	-16%	?	-10	?
CN1CCN(C(=O)c2cc3c(s2)-c2ccccc2S(=O)(=O)C3)CC1	20%	7	51%	nt	11	nt
O=C(Nc1nc2cc3c(cc2s1)OCCO3)c1ccc(N2C(=O)CCC2=O)cc1	32%	31*	21%	nt	50*	nt
CC(C)c1ccc(NC(=O)COc2ccc(F)cc2C(=O)c2cnn(-c3ccccc3)c2)cc1	-67%	73*	?	?	120*	?
COc1ccc(C(=O)N/N=C/c2c[nH]c3ccccc23)cc1	27%	31*	-16%	22%	69*	?
CCN1CCN(C(=O)c2nn(-c3ccc(OC)cc3)c(=O)c3c2c2ccccc2n3C)CC1	23%	-3	-27%	-10%	-3	-6%
CC(=O)Nc1ccc(-c2nnc(SCC(=O)c3ccc4c(c3)Cc3ccccc3-4)n2C)cc1	?	9	?	?	21	-14%
COc1ccccc1NS(=O)(=O)c1cc(N)ccc1N1CCCC1	nt	nt	nt	-11%	nt	16%
Cc1cc(NC(=O)/C=C/C(=O)N(CC(=O)NC2CCCC2)c2cccc3ccccc23)no1	10µM*	-6	1%	-4%	0	9%
CCOC(=O)C1(CC2CC2)CCN(Cc2cnc(-c3ccccc3C)nc2)CC1	13µM*	6	?	nt	6	nt
Cc1ccc(C(=O)CSc2nc(C)cc(C)c2C(=O)Nc2cccc(C)c2)cc1	nt	nt	nt	-8%[46.1 µM]	nt	30%[46.1 µM]
CCc1nnc(SCC(=O)NC2CCCC2)nc1CC	nt	-4	?	?	-13	12%
CCCN1CCN(C(=S)Nc2ccc([N+](=O)[O-])cc2)CC1	-15%	-1	-102%	16%	2	-3%
COc1ccc(S(=O)(=O)N2CCC3(CC2)OCCN3S(=O)(=O)c2cccs2)cc1OC	?	nt	9.3µM*	15%	nt	-7%
CN1c2ccccc2C(=O)C(=C2SCCCS2)S1(=O)=O	2%	25*	-20%	nt	32	nt
O=C(Nc1nc2ccc(Cl)cc2s1)c1ccc(S(=O)(=O)N2CCCC2)cc1	nt	nt	nt	nt	nt	0%[46.1 µM]
C=CCN(CC=C)c1cnn(-c2nc3ccccc3[nH]2)c(=O)c1Cl	-22%	27*	nt	?	89*	-18%
CC(=O)Nc1ccc(C(=O)COC(=O)CN2C(=O)NC3(CCCCC3C)C2=O)cc1 (stereo unspecified)	-12%	nt	13%	nt	nt	nt
O=C(Nc1cccnc1)c1cc(-c2cc(Cl)ccc2O)n[nH]1	?	39*	0.74µM*	nt	91*	nt
Cc1ccccc1OCC(=O)NC(Cc1c[nH]c2ccccc12)C(=O)O (stereo unspecified)	29%	-1	?	?	5	7%
SMILES	Pf growth 48h	Cycloheximide cs	Pf growth 96h	MARV entry inh	Shiga inhibitor	LASV entry inh
O=S1(=O)CCN(Cc2ccc(F)cc2)CC1	-2%	-2	32%	16%[46.1 µM]	2	21%[46.1 µM]
C=C(C)c1cccc(C(C)(C)NC(=O)N2CCCCC2CC)c1 (stereo unspecified)	?	-2	nt	?	-2	-22%
CS(=O)(=O)N1CCN(c2nc(-c3ccc(F)cc3)cs2)CC1	33%	-2	6%	-2%	-4	15%
CCOC(=O)N/N=C1\CCc2ccccc21	79%	38*	66%	33%	73*	4%
C[C@]12CC[C@@H]3c4ccc(O)cc4CC[C@H]3[C@@H]1CC[C@H]2O	nt	8	nt	nt	1	nt
COc1ccc(NC(=O)c2cc(-c3ccccc3Cl)no2)cc1	33%	32*	62%	-1%	69*	11%
COc1ccccc1N(C)S(=O)(=O)c1ccc(C(=O)OCC(=O)c2c[nH]c3ccccc23)cc1	?	2	?	22%	5	3%
CC(C)NC(=O)C(c1ccc(F)cc1)N(C(=O)CCC(=O)Nc1ccccn1)C1CCCC1 (stereo unspecified)	-23%	-3	-4%	4%[46.1 µM]	-7	nt
COc1cc(NC(=O)CCn2c(=O)oc3ccccc32)cc(OC)c1OC	13%	-3	?	?	-10	1%[46.1 µM]
CN1CCc2nc3sc(C(=O)Nc4cccc(C#N)c4)c(N)c3cc2C1	nt	nt	nt	?	nt	24%[46.1 µM]
CCOC(=O)c1cnc2c(C)cc(C)cc2c1Nc1cccc(C(=O)O)c1	nt	nt	nt	nt	nt	-5%[46.1 µM]
CC(c1ccco1)N(C(=O)Nc1ccc(Cl)cc1)c1ccccn1 (stereo unspecified)	10%	11*	-4%	4%	12	16%
Nc1c(C(=O)NCCN2CCOCC2)c2nc3ccccc3nc2n1CCc1ccccc1F	?	-3	13µM*	?	-12	-4%
COc1ccc(NC(=O)/C(C#N)=C/c2ccc(OCCN3CCOCC3)c(OC)c2)c(OC)c1	-6%	-2	13µM*	nt	12	nt
Cc1ccc2c(C)ccc(O)c2n1	nt	-2	?	?	-7	?
CCCCSc1cc(C)nc(N)n1	74%	31*	6%	?	54*	4%[46.1 µM]
C/C=C(\C)C(=O)N1CC2(CC(c3cccc(NC(=O)CC(c4ccccc4)c4ccccc4)c3)=NO2)C[C@H]1C(N)=O (stereo partly specified)	?	-1	8%	nt	3	nt
O=C(C(=Cc1ccccc1)CN1CCCCC1)c1ccccc1	nt	nt	nt	?	nt	3.5µM*
CCN(CC)c1nc2c(c(=O)[nH]c(=O)n2C)n1Cc1ccccc1Cl	33%	-3	-2%	nt	19	nt
N#Cc1c(NC(=O)c2ccc([N+](=O)[O-])o2)sc2c1CCC2	76%	28*	52%	?	97*	?
N#Cc1c(NC(=S)NC(=O)c2ccccc2)sc2c1CCCC2	35%	34*	?	?	35*	?
Cc1nn(CC(=O)N2CCC3(CC2)OCCO3)c(=O)c2cc3ccccc3n12	11%	-2	-16%	nt	-5	nt
CCC(=O)Nc1nc2cc(OC)ccc2s1	241%	55*	-17%	-4%	183*	?

From PubChem BioAssay
